Screening data as filed in PubChem.
GDH-TPI counter: GDH-TPI coupling enzyme inhibitors, primary screen, artefact control for M. tuberculosis FBA inhibitor project, biochemical, absorbance, full deck; 360,000 compounds, 1.2% hits; GDH-TPI coupled enzyme counterscreen, NADH absorbance; inhibition, % at 4.8 µM; AID 588335, 2011; in the data active means inhibition above about 30%
FBA Mtb inh: Mtb FBA enzyme inhibitors, primary screen, biochemical, fluorescence, strain H37Rv; Fructose-bisphosphate aldolase (Mycobacterium tuberculosis (strain ATCC 25618 / H37Rv)), …; purified M. tuberculosis FBA, fluorescence read-out; inhibition, % at 1 µM; 360,000 compounds, 2.3% hits; in the data active means inhibition above about 27%
Rv3671c inh: Rv3671c serine protease inhibitors, primary screen, biochemical, fluorescence polarization, M. tuberculosis H37Rv | P9WHR9 | AID 2606, 2010 | 320,000 compounds, 0.048% hits | inhibition, % at 5.96 µM; in the data active means inhibition above about 38%;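 further: extracellular domain of Rv3671c used as enzyme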
Target sequence (P9WHR9 whole entry, looked up, the tested form may be a part): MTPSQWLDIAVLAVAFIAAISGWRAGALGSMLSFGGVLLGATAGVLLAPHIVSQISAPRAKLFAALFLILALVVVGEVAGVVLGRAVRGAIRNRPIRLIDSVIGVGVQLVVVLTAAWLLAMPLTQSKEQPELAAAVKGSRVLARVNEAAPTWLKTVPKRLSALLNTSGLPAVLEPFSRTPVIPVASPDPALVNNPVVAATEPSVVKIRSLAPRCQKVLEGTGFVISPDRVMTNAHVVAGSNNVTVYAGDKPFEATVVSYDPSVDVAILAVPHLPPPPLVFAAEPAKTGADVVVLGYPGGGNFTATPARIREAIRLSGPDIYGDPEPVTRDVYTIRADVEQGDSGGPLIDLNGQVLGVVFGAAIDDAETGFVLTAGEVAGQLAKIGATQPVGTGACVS
UGM FP inh: M. tuberculosis UGM enzyme inhibitors, primary screen, biochemical, fluorescence polarization, single point. UDP-galactopyranose mutase (Mycobacterium tuberculosis (strain ATCC 25618 / H37Rv)), …. purified UGM, fluorescence polarization probe displacement. inhibition, % at 10 µM. 320,000 compounds, 0.06% hits; in the data active means inhibition above about 10%, passing the limit was not always enough; inconclusive means no clear call, values can overlap the other calls
RecA splice inh: Mtb RecA intein splicing inhibitors, primary screen, biochemical, fluorescence, HTS; cell-free RecA intein splicing; Protein RecA (Mycobacterium tuberculosis (strain ATCC 25618 / H37Rv)), P9WHJ3; inhibition, % (no concentration beside the values); 290,000 compounds, 0.75% hits; AID 2221, 2009; in the data active means inhibition above about 30%; inconclusive means no clear call, values can overlap the other calls
Mtb bLac sens: beta-lactam sensitization of Mtb H37Rv, H37Rv; 330,000 compounds, 0.27% hits; inhibition, % at 25 µM; M. tuberculosis H37Rv growth with meropenem, percent inhibition; call rule not given here;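 further: growth measured after seven days incubation then overnight dye step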
Large screens that a line does not name were inactive. Only some compounds are listed: those with a hit (about 4% of all), similar ones and a draw of the others.

COc1ccc(/C(N)=N/OC(=O)c2cccc([N+](=O)[O-])c2C)cc1OC	none
C[n+]1ccccc1/C=C/c1ccc(F)c(F)c1	GDH-TPI counter 35.3
COc1cccc(N2CC(=O)Nc3c(oc4nc(-c5ccccc5)cc(C)c34)C2=O)c1	GDH-TPI counter 35.3
O=C(c1cccs1)N1C[C@H](n2cc(C3CC3)nn2)[C@@H](O)C[C@@H]1c1ccc(Cl)cc1	none (no result: Rv3671c inh, UGM FP inh, RecA splice inh, Mtb bLac sens)
Cc1ccc(CNc2nc(N)c([N+](=O)[O-])c(NCCO)n2)cc1	GDH-TPI counter 52.4
CCCOc1ccccc1C1C(C(=O)OC)=CN(C(C)C)C=C1C(=O)OC	FBA Mtb inh 164.7
O=C(c1ccc(Cl)c(Cl)c1)N1CCC(=O)N(C(COCc2cccc(C(F)(F)F)c2)Cc2ccccc2)CC1 (stereo unspecified)	FBA Mtb inh 72.6
Cc1ccc(-n2ncc(Br)c(Br)c2=O)cc1	RecA splice inh 66.7 (no result: Rv3671c inh, UGM FP inh, Mtb bLac sens)
COCCNC(=O)/C(C#N)=C/c1ccc(OC(=O)c2cccs2)c(OC)c1	none (no result: Rv3671c inh, UGM FP inh, Mtb bLac sens)
COc1ccc(CCNc2ncnc3cc(OC)c(OC)cc23)cc1OC	none (no result: Rv3671c inh, UGM FP inh, Mtb bLac sens)
O=C(NN=Cc1ccccc1OC(F)F)c1ccc(NS(=O)(=O)c2cccs2)cc1	GDH-TPI counter 32 (no result: RecA splice inh)
Cn1c(=O)c2cc(NC(=O)NCCc3ccccc3)ccc2n1Cc1ccc(F)cc1	FBA Mtb inh 185.6 (no result: Rv3671c inh, UGM FP inh, RecA splice inh, Mtb bLac sens)
O=C(N/N=C/c1cccc2ccccc12)c1cccnc1	none
CCC(C)Sc1cc(-c2nc3cc(C)ccn3c2NC2CCCCC2)ccc1OC (stereo unspecified)	none (no result: UGM FP inh, RecA splice inh)
CCOc1cc(/C=N/NC(=O)c2c(-c3ccccc3)noc2C)ccc1O	none
CC1(C)S/C(=N/N=C/c2ccco2)NC1=O	GDH-TPI counter 55
Cc1ccc(S(=O)(=O)N(C)C[C@H]2OCc3cn(nn3)CCCC(=O)N([C@H](C)CO)C[C@@H]2C)cc1	none (no result: Rv3671c inh, UGM FP inh, RecA splice inh, Mtb bLac sens)
COc1ccc(CCNc2oc(COc3ccc(F)cc3)nc2C#N)cc1	none (no result: RecA splice inh)
CCN1C(=O)[C@H]2[C@H]3CN=C(SCc4ccc(C)cc4)N3[C@@](Cc3ccccc3)(C(=O)OC)[C@H]2C1=O	none (no result: Rv3671c inh, UGM FP inh, RecA splice inh, Mtb bLac sens)
CCOc1ccccc1C(=O)Nc1ccc(S(=O)(=O)Nc2nccc(C)n2)cc1	none
O=C(/C=C/c1ccco1)Nc1ccc(-c2nc3ccccc3[nH]2)cc1	none
Cc1c(NS(=O)(=O)c2ccc3c(c2)OCCO3)cccc1-c1nc2cccnc2s1	none
c1ccc(CN2c3ccccc3-c3nc4ccccc4n3C2c2ccccn2)cc1 (stereo unspecified)	FBA Mtb inh 121
Cc1ccc(NC(=S)C2=C(O)c3ccccc3N(C)S2(=O)=O)cc1	GDH-TPI counter 38.4
COCCCNC(=O)/C(C#N)=C/c1cccc(NC(=O)c2ccccc2Cl)c1	none
C#CCOCCOCCOCCNc1nc(N2CCN(C(=O)[C@H](CCCCN)n3cc([C@@H](N)CO)nn3)CC2)nc(N2CCN(C(=O)[C@H](CCCCN)n3cc([C@@H](N)CC(C)C)nn3)CC2)n1	none (no result: RecA splice inh)
O=S(=O)(Nc1ccc(-c2nc3cccnc3s2)cc1)c1cccs1	FBA Mtb inh active
CC(=O)C1C2c3ccccc3OC1(C)N=c1s/c(=C/c3cn(C)nc3C)c(=O)n12 (stereo unspecified)	GDH-TPI counter 36
CCc1n[nH]c(=S)n1/N=C/c1ccc(N(CC)CC)cc1	GDH-TPI counter 47.6
CCCOc1ccc(NC(=O)C2CC(=O)N/C(=N/N=C(C)/C=C/c3ccc(N(C)C)cc3)S2)cc1 (stereo unspecified)	GDH-TPI counter 32
Cc1cc(=O)oc2n[nH]c(-c3ccccc3)c12	none
CCCCOCCCn1c(-c2ccco2)nc2nc3ccccc3nc21	FBA Mtb inh active
CC(C)OC(=O)c1c(N)n(CCCN2CCOCC2)c2nc3ccccc3nc12	FBA Mtb inh 146.6
CCCCC1(C)OC(=O)C(=Cc2ccc(N(C)C)cc2)C(=O)O1 (stereo unspecified)	GDH-TPI counter 40
Clc1cncc(Cl)c1N/N=C/c1ccncc1	GDH-TPI counter 36.3 (no result: UGM FP inh)
CCOC(=O)c1cc2c(=O)n3ccccc3nc2n(CC(C)C)c1=NC(=O)c1ccco1	FBA Mtb inh 135
COc1cccc(/C=C/c2nc(C#N)c(NCC(C)C)o2)c1	FBA Mtb inh active
Cc1ccc2nc(-c3ccc4c(c3)NC(=O)CO4)cn2c1	none
COC(=O)c1nn(-c2ccc(OC)cc2)ccc1=O	none
COc1ccccc1NC(=O)Nc1nc(CC(=O)NCc2ccc(F)cc2)cs1	none
CCN(C1CCCCC1)S(=O)(=O)CCNC(=O)c1ccccc1	none
Cc1ccccc1C(=O)Nc1cccc(C(=O)N/N=C/c2ccc3c(c2)OCO3)c1	GDH-TPI counter 32 (no result: RecA splice inh)
CCOC(=O)c1oc2nc3c(cc2c1N)CCCC3	none
O=C(NN=Cc1ccc2c(c1)OCO2)NN=Cc1ccc2c(c1)OCO2	GDH-TPI counter 38 (no result: Rv3671c inh, UGM FP inh, RecA splice inh, Mtb bLac sens)
Cc1c(Cc2ccccc2)c(=O)oc2cc(O)cc(O)c12	FBA Mtb inh 114
COC(=O)COc1cc(OCC(=O)OC)c2c(C)c(Cl)c(=O)oc2c1	FBA Mtb inh active
CNc1ccccc1C(=O)OC	none
CC1(C)CC(=O)C2=C(C1)Nc1ccccc1NC2c1ccc2c(c1)OCO2 (stereo unspecified)	GDH-TPI counter 41.0
Nc1ccccc1-c1n[nH]c(=S)s1	FBA Mtb inh 61 (no result: Rv3671c inh, UGM FP inh, RecA splice inh, Mtb bLac sens)
O=C(Cc1ccc(Cl)cc1)SCc1ccccc1	none (no result: RecA splice inh)
O=C(N/N=C/c1ccccc1Cl)c1cccc(F)c1	none
N#Cc1nc(COc2ccc(F)cc2)oc1N1CCCC1	none
Cc1c(F)cccc1NS(=O)(=O)c1ccc(N2CCCC2=O)cc1	none (no result: Rv3671c inh, UGM FP inh, RecA splice inh, Mtb bLac sens)
Cc1ccc(C)c(-n2nnnc2Sc2nnnn2-c2ccccc2)c1	RecA splice inh 71.0
Cc1ccc2nc3c(cc(C#N)c(=O)n3-c3nccs3)c(=O)n2c1	FBA Mtb inh active
O=C1N/C(=C/c2ccco2)C(=O)N1Cc1ccccc1F	GDH-TPI counter 33
C/C(=N\NC(=S)Nc1ccccc1C)c1cc2ccccc2o1	GDH-TPI counter 49, Mtb bLac sens inconclusive
COc1ccccc1C(=O)Nc1ccc2c(C)cc(=O)oc2c1	none
Cc1onc(-c2c(Cl)cccc2Cl)c1C(N)=O	none (no result: RecA splice inh)
Cc1cccc(C(=O)OCC(=O)NCCN2C(=O)CSC2=O)c1[N+](=O)[O-]	none (no result: RecA splice inh)
COc1c(C=O)c2c(c(OC)c1OC)-c1ccc(OC)c(=O)cc1C(NC(C)=O)CC2 (stereo unspecified)	GDH-TPI counter 31.9 (no result: Rv3671c inh, UGM FP inh, RecA splice inh, Mtb bLac sens)
